Bioassay records as filed in PubChem.
This is a sample that favours compounds with a hit; in the whole collection about 3.6% have one here.
LGR2 antag: inhibitors of bursicon-induced Drosophila LGR2 receptor cAMP signaling; AID 720647; 380,000 compounds, 0.35% hits; inhibition, % at 9.99 µM; HEK293 LGR2, CRE-luciferase, bursicon-stimulated, 4 h;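 active = drop in luminescence signal, shown as inhibition above about 50% in the replicate tests, limit read from the data, passing the limit was not always enough; inconclusive = probably only some replicates passing the limit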;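 note: agonist challenge used bursicon conditioned medium at about half maximal strength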
HSP90 inh: blocks HSP90-mediated luciferase refolding in reticulocyte lysate; Rabbit reticulocyte lysate, luciferase refolding luminescence, 3 h; inhibition, % at 5.6 µM; 290,000 compounds, 0.91% hits;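 active = inhibition above the screen-wide mean plus 3 SD, computed separately per campaign, cut at about 16% in these data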;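 note: inhibitors lower the luminescence because luciferase stays unfolded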
CF NFkB inh: inhibitors of cystic fibrosis induced NF-kB; KKLEB NF-kB-GFP reporter, PAF-induced, GFP fluorescence overnight; inhibition, % at 5 µM; 360,000 compounds, 0.86% hits; AID 588850;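 active = at least 50% inhibition at 5 µM, scaled per plate between neutral and stimulator controls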;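 note: PAF is a Pseudomonas aeruginosa culture filtrate used as stimulus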
KKLEB cytotox: reduces viability of KKLEB cystic fibrosis airway cells | 360,000 compounds, 0.36% hits | AID 602141 | activity change (cytotoxicity), % at 5 µM | KKLEB CF airway cells viability, ATPlite luminescence, overnight; hits give low values; cells stimulated with P. aeruginosa culture filtrate;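 active = corrected activity change at or below -50% at 5 µM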
Mdm2 MdmX PPI: inhibitors of human Mdm2/MdmX interaction; inhibition, % at 8 µM; O15151+Q00987; 330,000 compounds, 3% hits; SaOS-2 split-luciferase Mdm2/MdmX complementation, luminescence; AID 485346;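 active = inhibition of at least 50% at 8 µM in the primary screen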
Peg3 promoter: reduces Peg3 promoter-driven luciferase expression in HeLa | HeLa PEG-Prom luciferase reporter, luminescence, overnight | inhibition, % at 20 µM | 360,000 compounds, 1.7% hits;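 active = inhibition of at least 50% at 20 µM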
A number is an active result; – = inactive; ? = inconclusive; · = no result shown.

SMILES | LGR2 antag | HSP90 inh | CF NFkB inh | KKLEB cytotox | Mdm2 MdmX PPI | Peg3 promoter
Cc1noc(C)c1NC(=O)Nc1ccc2c(c1)CC(=O)N([C@H](C)CO)C[C@@H](C)[C@H](CN(C)C(=O)Nc1ccc3c(c1)OCO3)O2 | – | · | · | · | · | ·
COCC(=O)OC/C(O)=C(\C#N)c1nc2ccccc2[nH]1 | – | – | – | – | – | –
CNc1ccc(/C=C/C(=O)c2cccc3ccccc23)cc1[N+](=O)[O-] | · | – | – | – | – | 67
CC(C)NC(=O)N(C)C[C@@H]1Oc2ncc(C#CCc3ccccc3)cc2C(=O)N([C@@H](C)CO)C[C@@H]1C | – | · | · | · | · | ·
C[C@@H]1CN([C@@H](C)CO)C(=O)c2cc(NS(=O)(=O)c3cn(C)cn3)ccc2O[C@@H]1CN(C)Cc1ccccc1 | – | · | · | · | · | ·
O=C(Oc1ccccc1-c1nnco1)c1ccc(Cl)cc1 | · | – | – | – | – | –
Cc1ccccc1-c1ccc([C@@H]2[C@@H](CO)N3C(=O)CN(C(=O)Nc4ccc(F)cc4)C[C@@H]23)cc1 | – | · | · | · | · | ·
N#C/C(=C(/O)COC(=O)COc1cccc(Br)c1)c1nc2ccccc2[nH]1 | – | – | – | – | – | –
CC(C)(C)c1ccccc1NC(=O)Nc1nc(C(N)Cc2ccc(F)cc2)cs1 (configuration not stated) | – | · | – | – | · | 97.6
C=C1[C@@H](O)[C@H](CC(C)C)N(Cc2ccccc2Br)S1(=O)=O | – | · | 89 | -96 | · | 97
CN1C(=O)S/C(=C\c2ccccc2OCc2ccc(C(=O)O)cc2)C1=O | – | – | – | – | – | –
O=C(c1cc2nc(-c3ccccc3)cc(-c3ccccc3)n2n1)N1CCCC1 | · | – | – | – | – | –
COc1cccc(Nc2nc(C(N)Cc3ccc(F)cc3)cs2)n1 (configuration not stated) | ? | · | – | – | · | 113.9
CC(C)C[C@@H](CN1CCC[C@@H]1CN1C(=O)C(=O)NC[C@@H]1Cc1ccccc1)N1C[C@H](Cc2ccccc2)N(CC2CCCCCC2)C(=O)C1=O | ? | · | – | – | · | 54.7
CCOC(=O)Nc1ccc2c(c1)C(=NNC(N)=S)c1ccccc1-2 | 83 | · | – | – | · | 71
O=[N+]([O-])c1ccc(Sc2cccc[n+]2[O-])c2nonc12 | – | 23.7 | 84.0 | -97.4 | · | 111.1
Cc1ccc(C(OCC(O)CNCc2ccc(F)cc2)c2ccccc2)cc1 (configuration not stated) | – | – | – | – | – | 100
COc1cc2nc(N(CCCN(C)C)C(=O)c3ccc(S(=O)(=O)N4CCc5ccccc5C4)cc3)sc2cc1OC | – | · | – | – | – | –
CO[C@@H]1CN(C)C(=O)c2cc(NC(C)=O)ccc2OC[C@@H](C)N(Cc2ccncc2)C[C@H]1C | – | · | · | · | · | ·
COC(=O)c1ccc(COc2ccc(/C=N/Nc3cccc(C(=O)O)c3)cc2)cc1 | – | 23 | – | – | – | –
Cc1cc(-c2ccccc2)n(-c2cc(N/N=C/c3ccccc3O)ncn2)n1 | – | – | 74.5 | -54.4 | · | –
CNCCCOc1ccc(Cl)cc1C(C)(C)C | – | – | – | – | – | 68
CO[C@H]1CN(C)C(=O)c2ccc(NC(=O)C3CC3)cc2OC[C@H](C)N(Cc2nccs2)C[C@@H]1C | – | · | · | · | · | ·
[O-][N+]1=c2ccc(Nc3ccccc3)cc2=NC12CCCCC2 | · | – | 84.7 | – | · | 104.4
C[C@@H]1CN([C@@H](C)CO)C(=O)Cc2cc(NC(=O)CCN3CCOCC3)ccc2O[C@H]1CN(C)C | – | · | · | · | · | ·
SMILES | LGR2 antag | HSP90 inh | CF NFkB inh | KKLEB cytotox | Mdm2 MdmX PPI | Peg3 promoter
Cc1cc(C)c2c(=N)c3ccccc3n(CCCCCCCCn3c4ccccc4c(=N)c4c(C)cc(C)nc43)c2n1 | – | · | – | – | · | 105
CCCN1CCN(CCCNC(=O)c2cc3c(s2)-c2ccccc2OC3)CC1 | – | – | – | – | – | –
COc1ccc(Cl)cc1NC(=O)CN(C)CC(=O)N1CC(=O)Nc2ccccc21 | – | · | – | – | – | –
O=C(N=Nc1c(O)[nH]c2ccc(Br)cc12)c1cc(-c2cccc3ccccc23)n[nH]1 | – | – | – | – | – | 54.9
CS(=O)(=O)N1c2ccccc2[C@]2([C@@]34C[C@H]5C(=O)N[C@@H](Cc6ccccc6)C(=O)N5[C@@H]3N(S(C)(=O)=O)c3ccccc34)C[C@H]3C(=O)N[C@@H](Cc4ccccc4)C(=O)N3[C@H]12 | – | · | · | · | – | ·
COc1ccc(-c2ccc3[nH]c4c(c3c2)CCN2C(=O)[C@@H]([C@H](C)O)[C@@H](N(C)C(=O)Nc3ccc(F)cc3)C[C@@H]42)cc1 | · | · | – | – | · | 95.3
CCOc1ccc(N2C(=O)CC(Sc3nnnn3-c3ccccc3)C2=O)cc1 (configuration not stated) | – | – | – | – | · | 96
O=C(Nc1ccccc1F)N[C@H]1CC[C@H](CCNC(=O)C2CCCC2)O[C@@H]1CO | – | · | · | · | · | ·
S=C(Nc1ccc2nsnc2c1)NC1CCCCC1 | – | – | – | – | – | –
